Bioassay records (PubChem BioAssay)
Rows were chosen to be rich in hits. Some 2.9% of all compounds tested hit in one or more screens of this group.
D3 antag: qHTS of D3 Dopamine Receptor Antagonist: qHTS. D(3) dopamine receptor (Homo sapiens), P35462. D3R cells, DiscoveRx beta-arrestin luminescence, antagonist mode; stronger effect = lower value. max response, negative = inhibition, %. AID 652054, 2013. 360,000 tested, 2.5% active; in the data active = max response below about -50%; inconclusive = no clear call, values can overlap the other calls; also: % is scaled to controls: 0 for no effect and ±100 for the full control effect
Target sequence (P35462 whole entry, looked up): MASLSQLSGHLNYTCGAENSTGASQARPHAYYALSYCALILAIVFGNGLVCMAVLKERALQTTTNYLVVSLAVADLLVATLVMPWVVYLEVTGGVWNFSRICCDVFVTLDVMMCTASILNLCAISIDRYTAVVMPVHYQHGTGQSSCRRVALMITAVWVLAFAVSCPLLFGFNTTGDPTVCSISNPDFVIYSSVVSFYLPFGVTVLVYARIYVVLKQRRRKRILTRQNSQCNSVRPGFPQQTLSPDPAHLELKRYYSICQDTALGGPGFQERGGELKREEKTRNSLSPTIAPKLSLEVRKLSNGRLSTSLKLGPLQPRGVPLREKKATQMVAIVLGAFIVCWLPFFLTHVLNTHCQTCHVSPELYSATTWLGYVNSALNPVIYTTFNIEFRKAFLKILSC
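Cells plated overnight at 1500 cells/well, then exposed to library compounds with dopamine controls for 90 minutes at 37 degrees C. DiscoveRx reagent added for 30–60 minutes at room temperature; luminescence read, quantitative HTS format.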
TSHR antag: Antagonists of the Thyroid Stimulating Hormone Receptor: HTS campaign. Thyrotropin receptor (Homo sapiens), P16473. TSHR-expressing cells, TSH-stimulated cAMP HTRF, 2 h; stronger effect = lower value. activity change, negative = inhibition, % at 11.5 µM. 330,000 tested, 0.2% active;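 active = activity change below a set negative limit, meaning inhibition stronger than a set level, cut at about -70% in these data; inconclusive = activity change between two set negative limits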; also: % is scaled to controls: 0 for no effect and ±100 for the full control effect
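Competitive HTRF cAMP read-out (cryptate anti-cAMP antibody, cAMP-d2; 30 min, room temperature) in freshly harvested TSHR cells. Compounds added before TSH at EC80 (4nM final), followed by 2 hours' incubation at 37 deg C.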
B2AR arrestin: qHTS assay of beta-arrestin-biased ligands of beta2-adrenergic receptor | AID 492947, 2010 | Potency, µM (series often up to 46.1 µM), without a hit: top-dose activation, most hits filed as activators | 330,000 tested, 0.02% active | Beta-2 adrenergic receptor (Homo sapiens), P07550 | beta-arrestin recruitment to beta2AR, cell-based reporter; active = well fitted activation curve with a large enough effect; inconclusive = small, poorly fitted or top-dose-only effect;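 also: potency is read from the fitted curve at half-maximal effect; 0% = DMSO controls and full agonism = EC100 isoproterenol or metaproterenol; nearly all actives have a fitted effect of over 65% in size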
DRD3 agonist: qHTS of D3 Dopamine Receptor Agonist: qHTS; D(3) dopamine receptor (Homo sapiens), P35462; D3R DiscoveRx beta-arrestin cells, luminescence, 90 min; max activation, %; 410,000 tested, 0.58% active; AID 652048, 2013; in the data active = max activation above about 30%; also: 0% is about no effect
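Agonist-mode cell screen: cells plated at 1500/well and incubated overnight at 37 °C, then exposed to library compounds for 90 min at 37 °C. Detection reagent was added for 30–60 min at room temperature, and luminescence was read.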
Starred values were filed as active, the others as inactive; u = inconclusive; x = no result shown.

SMILES	D3 antag	TSHR antag	B2AR arrestin	DRD3 agonist
CCN1CCC(O)(/C=C/c2ccc(C(C)C)cc2)C(C(=O)/C=C/c2ccc(C(C)C)cc2)C1 (stereo not given)	-66*	x	x	-9
O=S(=O)(NCCc1csc2nc(-c3ccc(F)cc3)nn12)c1ccc(Oc2ccccc2)cc1	x	x	x	-13
Cc1ccc(Cl)cc1NC(=O)C(NS(=O)(=O)c1cccc2nsnc12)c1ccccc1 (stereo not given)	x	x	x	-6
COCCCn1c(CCC(=O)O)ccc1-c1cccs1	-55*	4	0%	-4
Cc1ccccc1Cc1c(C)nc2ncnn2c1C	13	-2	0%	6
COc1ccc(/C=C/c2ccc3cccc(O)c3n2)c(OC)c1OC	0	-4	u	-26
Cc1c(CN2CCCCC2C)c(=O)n(-c2ccccc2)n1C (stereo not given)	-58*	3	0%	-13
COc1ccc([C@@H]2CC=C(C(=O)O)[C@H](c3ccc(Cl)cc3)N2S(=O)(=O)c2ccccc2C)cc1	0	0	0%	-14
Cc1ccc(Cl)cc1-n1c(=O)cc(N2CCN(c3ccccc3)CC2)[nH]c1=O	x	x	x	3
Cc1cc2ccccc2n1CCNC(=O)c1ccccc1F	x	x	x	-7
Cc1ccc(CN2CCN(c3ncccn3)CC2)o1	-54*	3	0%	-8
CC(=O)NCCNc1nc2cc(-c3ccccc3CO)sc2c(=O)n1C	21	x	x	10
CCOC(=O)C1=C(CN2CCN(c3ccccc3)CC2)NC(=O)NC1c1ccc(C)cc1 (stereo not given)	x	x	x	-10
CN(C)c1ccc(C(=S)N2CCN(Cc3ccccc3)CC2)cc1	-50*	-13	0%	-19
CCC1CCCCN1CCCNC(=O)c1cc2c(Cl)nc3ccc(C)cc3c2s1 (stereo not given)	x	x	x	-15
COc1cc(CN2CCN(c3cccc(Cl)c3)CC2)cc(OC)c1OC	-71*	-8	0%	-18
O=C(CSc1nnc(-c2ccco2)n1CC1CCCO1)c1ccc(F)cc1 (stereo not given)	-67*	-6	0%	6
COc1ccc(CCC(C)N2CCC(Oc3ccc(C(=O)N4CCCC4)cc3)CC2)cc1 (stereo not given)	-20	59	0%	-23
CCOC(=O)c1c(C)oc2nc(C)nc(NCCc3ccc(OCC)cc3)c12	x	x	x	11
COc1cccc(Cn2c(=O)n(CC3CCC(C(=O)N4CCCCC4)CC3)c(=O)c3sccc32)c1 (stereo not given)	x	x	x	8
COC(=O)c1c(-c2cccs2)csc1NC(=O)c1cc(OC)c(OC)c(OC)c1	x	x	x	36*
N#CCc1ccc(NC(=O)c2ccc(CN3CCc4ccccc4C3)cc2)cc1	-53*	-32	0%	-20
CSc1ncnc2c1ncn2CCCN1CCN(Cc2cccc3ccccc23)CC1	-60*	x	x	-14
S=C1NCCc2ccc(Cl)cc2C1c1ccccc1Cl (stereo not given)	-71*	-23	0%	-2
Cc1cc(C)n2cc(CSc3nc4cc(Cl)ccc4o3)nc2n1	-51*	-7	0%	-1
SMILES	D3 antag	TSHR antag	B2AR arrestin	DRD3 agonist
CCCCC1(C)Cc2ccccc2C(=S)N1 (stereo not given)	-50*	0	9%	-8
COc1cccc(CNC(=O)c2ccc(CN3CC(=O)N4CCCCC4C3=O)cc2)c1 (stereo not given)	x	x	x	-1
Cc1ccc(S(=O)(=O)N2CCN(C(=O)c3c(C)nn(-c4ccccc4)c3Cl)CC2)cc1	-71*	6	0%	-14
O=C(NCc1ccc(F)cc1)C(c1ccco1)N(C(=O)c1csnn1)c1ccccc1 (stereo not given)	7	2	0%	49*
CC(=O)c1cc(CN2CCN(CCC(C)C)C(CCO)C2)cs1 (stereo not given)	2	3	3%	-12
CCOC(=O)c1sc2ncn(CC(=O)Nc3ccc(OC)c(Cl)c3)c(=O)c2c1C	x	x	x	-14
CC(C)C[C@H]1COc2cc(N3CCN(Cc4ccccc4F)CC3)ccc2S(=O)(=O)N1	-66*	x	x	-9
Cc1ccc(NC(=O)c2cc3c(=O)n(Cc4ccco4)ccc3nc2C)cc1C	x	x	x	65*
CC(/C=C/C(=O)c1ccc(C)cc1)=C\c1ccccc1	-61*	-18	0%	3
CCOC(=O)C1=CCC(c2ccc(C)cc2)N(S(=O)(=O)c2ccc(C)cc2)C1 (stereo not given)	-24	x	x	-7
N#C/C(=C\c1c(Cl)cccc1Cl)c1nc2ccccc2[nH]1	-22	-7	0%	-6
CCc1cccc(NC(=O)CCc2c(C)nc3c(c2C)c(=O)n(C)c(=O)n3C)c1	x	x	x	-4
CCCCCCCCCCCCCCCC[N+](C)(C)CCN(Cc1ccc(OC)cc1)c1ncccn1	-55*	-3	0%	-76
NC(=O)C1(N2CCCCC2)CCN(CC(=O)Nc2cc(Cl)ccc2Cl)CC1	-88*	-15	0%	-62
c1ccc(OCCOCCN2CCc3ccccc3C2)cc1	-111*	0	0%	-18
Cc1c(C(=O)N2CCC(C)CC2)c(S(=O)(=O)Nc2cccc(C#N)c2)c(C)n1C	x	x	x	7
COc1ccc(-c2cc(-c3ccccc3)nc(N3CCCC3)n2)cc1OC	49	14	0%	41*
CCC1=NN(C(=O)C(=O)Nc2ccc(OC)cc2)C(O)(C(F)(F)F)C1 (stereo not given)	-159*	44	0%	-36
CC(=O)c1cccc(NC(=O)CN2C(=O)CC(c3ccc(C)cc3C)=Nc3ccccc32)c1	x	x	x	-9
C=CCN(CC=C)Cc1c(O)ccc2c1oc(=O)c1ccccc12	-62*	x	x	-29
Cn1c(=O)n(C)c2cc(NS(=O)(=O)c3ccc(F)cc3)c(NCc3ccccc3)cc21	x	x	x	2
Cc1cnc(=O)[nH]c1SCc1ccc(C(F)(F)F)cc1	-5	-2	0%	31*
CC(=O)Nc1ccc(-c2ccnc3c2CC(C)(C(=O)NCCc2ccccc2)O3)cc1 (stereo not given)	-115*	x	x	-21
Nc1nnc(N2CCCCC2)s1	-18	5	0%	4
Cc1ccc2c(CC(=O)N(Cc3ccc(N(C)C)cc3)Cc3ccco3)coc2c1C	x	x	x	8
SMILES	D3 antag	TSHR antag	B2AR arrestin	DRD3 agonist
O=C(Oc1c(CN2CCOCC2)cc(Cl)c2cccnc12)c1ccccc1F	-85*	-3	5.6µM*	-21
OCCNCCSc1ccc(Cl)cc1	2	7	-1%	-4
Cc1c(C(=O)N(Cc2ccc(N(C)C)cc2)CC2CCCO2)oc2ccc(Br)cc12 (stereo not given)	x	x	x	0
CCOc1cccc2cc(-c3nc(-c4ccc(Cl)cc4)c(C)s3)c(=O)oc12	x	x	x	6
COc1ccc(OC)c(NC(=O)c2oc3c(c2C)-c2nn(Cc4ccc(Cl)cc4)cc2CC3)c1	x	x	x	18
Cc1ccc(N2CCN(S(=O)(=O)c3ccc4oc(=O)c5ncn(C)c5c4c3)CC2)c(C)c1	x	x	x	6
